Source: PubChem
The entries come from a sample that favours hits as a whole.
Shiga toxin inh = inhibitors of Shiga toxin in Vero cells. Vero cells, Shiga toxin protein synthesis inhibition reporter. inhibition, % at 38.7 µM. 9.2% of 290,000 active; in the data active means inhibition mostly above about 28%, no sharp cut-off; inactive means mostly below about 43%; further: 0% is about no effect
Sm TGR block = S. mansoni TGR enzyme inhibition | Potency, µM (top dose mostly 114 µM), inactives show top-dose activity change, negative = inhibition, hits mostly inhibitors | 3% of 360,000 active | AID 485364 | Q962Y6 | purified TGR, DTNB reduction, TNB absorbance 405 nm; further: potency means the concentration at half of the fitted maximal effect; on the % scale 0 is the no-effect control and ±100 the full control effect; nearly all actives have a fitted effect of over 60% in size
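TGR 20 nM + NADPH 100 uM (dispensed conc.), cpd preinc 15 min RT; start with NADPH (500 uM addition) then DTNB (15 mM addition). Kinetic TNB absorbance, 405 nm filter. Four-parameter Hill fit across titration.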
LmPK inh = inhibitors of Leishmania mexicana pyruvate kinase; Q27686; purified LmPK, Kinase-Glo ATP luminescence, 1 h; Potency, µM (doses to about 57.5 µM), inactives show at the highest dose activity change, negative = inhibition, usual class: inhibitors; 0.37% of 290,000 active; AID 1721; further: potency means the concentration at half of the fitted maximal effect; on the % scale 0 is the no-effect control and ±100 the full control effect
Target sequence (Q27686 whole entry, looked up): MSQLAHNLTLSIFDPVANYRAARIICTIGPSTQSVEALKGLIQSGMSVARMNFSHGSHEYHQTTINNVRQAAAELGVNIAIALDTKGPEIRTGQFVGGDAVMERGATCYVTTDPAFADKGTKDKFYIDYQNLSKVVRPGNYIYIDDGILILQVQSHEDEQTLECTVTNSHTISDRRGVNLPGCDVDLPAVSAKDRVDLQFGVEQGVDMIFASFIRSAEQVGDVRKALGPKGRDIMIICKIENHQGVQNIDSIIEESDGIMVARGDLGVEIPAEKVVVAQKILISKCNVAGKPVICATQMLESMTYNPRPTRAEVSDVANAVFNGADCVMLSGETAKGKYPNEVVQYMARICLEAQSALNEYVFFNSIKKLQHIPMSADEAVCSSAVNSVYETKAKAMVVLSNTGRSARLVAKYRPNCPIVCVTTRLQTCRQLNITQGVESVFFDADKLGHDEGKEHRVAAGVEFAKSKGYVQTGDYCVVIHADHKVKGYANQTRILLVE
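Pyruvate kinase activity monitored as ATP production (luciferase luminescence). Conditions: 0.1 nM enzyme, 0.5 mM PEP, 0.1 mM ADP, 1 h, RT; normalized against uninhibited and no-enzyme wells.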
CHX counter = counter-screen hit for Shiga toxin inhibitors, cycloheximide; cell reporter, cycloheximide protein synthesis inhibition counterscreen; max response, %; 12% of 300,000 active; in the data active means max response mostly above about 13%, no sharp cut-off; inactive means mostly below about 14%; further: read at 38.3 µM for the half of the compounds with a filed dose; 0% is about no effect
Tb PYK inh = T. brucei pyruvate kinase inhibition. Q57TT1. TbPYK enzyme, Kinase-Glo Plus ATP luminescence, 45 min. Potency, µM (doses to about 76.8 µM), for the others: at the top dose activity, negative = inhibition, hits mostly inhibitors. 0.12% of 410,000 active. AID 624173; further: potency means the concentration at half of the fitted maximal effect; on the % scale 0 is the no-effect control and ±100 the full control effect; nearly all actives have a fitted effect of over 50% in size
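TbPYK + substrate in 50 mM TEA pH 7.2, 100 mM KCl, 10 mM MgCl2, 0.05% BSA, 0.01% Tween-20; cpd pinned; ADP 130 uM final; 45 min RT; Kinase-Glo Plus 10 min; luminescence endpoint.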
Giardia FBPA inh = Giardia lamblia aldolase inhibition; Potency, µM (doses to about 59.6 µM), for the others: at the top dose activity, negative = inhibition, most hits filed as inhibitors; AID 2451; purified Giardia FBPA; 0.71% of 290,000 active; further: potency means the concentration at half of the fitted maximal effect; on the % scale 0 is the no-effect control and ±100 the full control effect; nearly all actives have a fitted effect of over 55% in size
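40 nM FBPA preincubated 10 min at RT with compound (up to 57.5 uM final), then substrate plus GAPDH/TPI/NAD/arsenate coupling and diaphorase/resazurin added. Fluorescence read after 20 min at RT, 525/598 nm.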
The depositor's hits bear a star; ? = inconclusive; nt = not tested or not shown; + = active, no number; [ ] = dose if it differs, or a comment. Unless noted, the call rests on the fitted dose curve; in most records, active means well fitted curve in the direction sought with a large enough effect; inconclusive means small, poorly fitted or top-dose-only effect, or another doubt; inactive means no such curve, though single readings can be large; an effect the other way counts as inactive or inconclusive.

SMILES	Shiga toxin inh	Sm TGR block	LmPK inh	CHX counter	Tb PYK inh	Giardia FBPA inh
CCCc1nn(C)c(C(=O)Nc2cccc(CC)c2)c1Cl	+	-5.4%	-7.4%	18.5*	-1.1%	-2.7%
CC(=O)Nc1cccc(C(=O)/C=C/c2ccc(F)cc2)c1	41.2	?	-1.4%	29.4*	0.3%	-0.1%
Cc1ccc2nc(N3CCN(c4ccccc4)CC3)c(C=O)c(=O)n2c1	6.0	44.7µM*	3.5%	3.2	-6.3%	-10.9%
C=C[C@@H](C)[C@](C)(O)c1ccccc1	nt	nt	nt	nt	nt	-1.3%
O=C(NC(=S)Nc1c(F)cc(F)cc1Br)c1ccc2c(c1)OCCO2	83.8*	-26.3%	1.3%	27.9*	-3.5%	-12.6%
O=C(Nc1ccccc1Sc1ccccc1)C1CCCO1 (configuration not stated)	-6.5	44.7µM*	2.7%	-1.1	0.0%	-0.3%
COC(=O)CN1C(=O)[C@H]2[C@@H](c3ccc(C)o3)N3C(=O)CN(Cc4ccccn4)C(=O)[C@@]3(C)[C@H]2C1=O	17.5	25.1µM*	-8.5%	0.7	-13.1%	8.3%
O=C(N/N=C/c1cccc(O)c1)C(=O)N1CCCCCC1	3.8	10.0%	1.3%	7.8	0.0%	3.8%
COc1cc(C(=O)NCCc2sc(-c3ccc(C)cc3)nc2C)cc(OC)c1OC	nt	0.3%	nt	nt	-0.5%	nt
Cc1ccc2c(C)c(C(=O)N(Cc3ccc(Cl)cc3)C3CCS(=O)(=O)C3)oc2c1 (configuration not stated)	nt	2.4%	nt	nt	5.9%	nt
Cc1cccc(CSCc2ccc(C(=O)NCCc3ccccc3)o2)c1	nt	-18.1%	nt	nt	0.5%	nt
COc1cccc(N2CCN(c3ncnc4c3cnn4-c3ccc(C)cc3C)CC2)c1	40.6	-1.4%	3.3%	17.1*	5.2%	-8.0%
Cc1cnc(C(=O)Nc2ccc(F)cc2)cn1	98.6*	0.0%	?	52.9*	-5.4%	5.4%
COc1ccc2sc(NC(=O)c3ccco3)nc2c1	29.5	1.9%	?	22.7*	-18.7%	-6.0%
COc1ccc(-n2c(=S)[nH]c3cc(C(=O)NCc4cccnc4)ccc3c2=O)cc1	-8.0	-4.6%	-5.0%	-5.0	-5.6%	?
O=C(NCc1ccccc1)c1cnc2sc(N3CCCC3)nn2c1=O	nt	5.1%	nt	nt	-1.6%	nt
O=C(C[C@H]1C/C=C\CC[C@H](Cc2ccc(F)cc2)C(=O)OC[C@H]2CCCN2C1=O)N[C@@H](CO)Cc1ccccc1	nt	nt	nt	nt	2.3%	nt
O=C(COc1ccc(Cl)cc1)NCCS(=O)(=O)N1CCN(c2ccccc2F)CC1	-9.8	0.6%	-0.3%	0.2	2.4%	6.5%
CC(C)CCNC(=O)c1ccc2c(c1)ncn2C1CCCCC1	42.0*	12.5%	0.4%	19.2	-18.8%	-0.2%
COc1ccc(NC(=O)CNC(=O)Cn2ccc3ccccc3c2=O)cc1OC	nt	22.8%	nt	nt	7.6%	nt
CCN(c1ccc(NC(=O)COC(=O)c2cc3ccccc3oc2=O)cc1)C(C)C	-0.7	-3.6%	0.8%	1.5	-6.5%	-12.1%
O=C(NC1CCCCC1)C1CCN(C(=O)c2ccc(Cl)cc2)CC1	47.5	1.3%	-4.5%	-2.8	-5.3%	0.6%
O=C(NCCC1=CCCCC1)c1cc(COc2c(F)cccc2F)on1	17.7	-8.1%	1.2%	7.7	4.8%	4.9%
CC[C@H](CO)Nc1nc(Nc2cccc(Cl)c2)c2ncn(C(C)C)c2n1	22.0	9.2%	2.2%	10.0*	6.2%	-17.4%
Brc1ccc(Nc2nc(-c3cccnc3)cs2)cc1	121.1*	-13.2%	-3.5%	53.9*	0.8%	-7.8%
SMILES	Shiga toxin inh	Sm TGR block	LmPK inh	CHX counter	Tb PYK inh	Giardia FBPA inh
Cc1ccc(N=Nc2c(N)nn3c(C)cc(C)nc23)cc1	15.0	5.4%	0.3%	20.9*	-2.6%	-9.1%
C=CCNc1nc(-c2ccc(O)c(C(N)=O)c2)cs1	45.4	-13.2%	-4.7%	22.0*	?	-18.9%
Cc1cc(CN(C)C(=O)c2ccc3nc(Cc4ccccc4F)oc3c2)on1	75.1*	-7.1%	-5.9%	46.0*	1.3%	nt
Cc1ccc(S(=O)(=O)N/N=C/c2ccc(O)cc2O)cc1[N+](=O)[O-]	58.3*	-5.2%	9.2%	17.8*	-6.1%	15.6%
Cc1ccc(/C=C2/CNC/C(=C/c3ccc(C)cc3)C2=O)cc1	nt	nt	nt	nt	2.6%	nt
COC(=O)C1=C(C)NC(C)=C(C(=O)OC(C)C)[C@H]1c1cccc2nonc12	nt	nt	nt	nt	-4.6%[33.2 µM]	-2.0%[21.7 µM]
O=C(C=Cc1ccccc1O)c1ccccc1O	nt	nt	nt	nt	5.0%	nt
CC(C)c1cc(Cn2c3ccccc3c(=O)n2C(C)CBr)on1 (configuration not stated)	nt	nt	nt	nt	0.1%	nt
Cc1c(Br)cc(C(=O)NCc2ccco2)c(C)c1C	8.0	35.5µM*	2.3%	-1.6	-11.6%	0.6%
N#Cc1ccc(CSc2nnc(-c3ccncc3)o2)cc1	-5.1	4.6%	1.2%	-1.9	5.4%	3.8%
COc1cc(OC)cc(-c2c(C#Cc3ccsc3)c3cc(-c4ccc(OC)nc4)ccc3n2C)c1	nt	28.2µM*	nt	nt	-0.3%	nt
O=C(/C=C/c1ccco1)N/C(=C\c1ccco1)C(=O)NCCc1nc2ccccc2[nH]1	7.1	15.8µM*	0.1%	1.1	-11.0%	-21.2%
CC(=O)Nc1ccc(SC[C@H](c2ccccc2)N2CCN(CCc3ccccc3)CCC2=O)cc1	24.9	14.1µM*	5.4%	-1.2	nt	1.1%
COc1ccc2c(C)c(CC(=O)NCc3ccc(C)cc3)c(=O)oc2c1OC	nt	4.8%	nt	nt	2.1%	nt
CSc1nc(N)c2c(n1)N(C)C=NS2(=O)=O	nt	nt	nt	nt	2.1%	nt
C[C@@H]1/C=C\CC(=O)OC[C@H](C)C(=O)N[C@@H](C)C(=O)OC1	nt	nt	nt	nt	nt	0.8%[12.9 µM]
O=C(CSc1nc2ccccc2s1)NCc1ccc2c(c1)OCO2	-1.4	-11.0%	-1.1%	21.1	2.2%	-3.3%
Cc1cccc(NC(=O)COc2ccccc2)c1	128.9*	7.3%	1.2%	33.4*	0.2%	-1.4%
COc1ccc(C(=O)CSc2ccc(-c3ccccc3)nn2)cc1	23.0	-7.2%	6.6%	6.5	-2.8%	-8.5%
O=c1ccc2cc3ccoc3cc2o1	-3.9	4.0%	-11.6%	1.1	-3.5%	11.7%
COc1ccc(/C=N/NC(=O)c2cc(C)n(-c3ccccc3)c2C)cc1OC	87.0*	20.5%	9.6%	25.2*	-0.3%	4.1%
COC(=O)C1=C(C(=O)OC)[C@@H]2N(Cc3ccccc3)c3ccccc3[C@@]23C[C@@H](C(=O)OC)N(C(=O)c2ccco2)C3=N1	nt	nt	-7.8%[11.5 µM]	nt	nt	2.9%[12.9 µM]
COc1ccc(Cc2nnc(SCC(=O)NCc3ccco3)o2)cc1	-10.5	50.1µM*	4.8%	-1.7	1.1%	0.6%
Cc1cccc(-c2nc3scc(CCNS(=O)(=O)c4ccc(Oc5ccccc5)cc4)n3n2)c1	nt	-2.3%	nt	nt	-10.3%	nt
N#CC(C#N)=Cc1ccc(N2CCCC2)cc1	44.3	-1.6%	9.6%	28.5*	-2.6%	-3.0%
COc1ccccc1NC(=O)/C(C#N)=C/c1ccncc1	-13.2	0.0%	-4.4%	-2.4	0.6%	nt
